Screens as filed in PubChem.
An excerpt weighted towards active compounds, which were near 1.2% of everything screened.
KCNH2 WT inh: blocks the wildtype human KCNH2 potassium channel. Q12809. U2OS, BacMam KCNH2, thallium flux FluxOr; active compounds read low. activity change, % at 1.84 µM. 340,000 compounds, 0.37% hits. AID 720551;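 active means maximum activity change below -70%; inconclusive means maximum activity change between -70% and -50%; inactive means maximum activity change above -50%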; further: on the % scale 0 is the no-effect control and ±100 the full control effect
Target sequence (Q12809 whole entry, looked up): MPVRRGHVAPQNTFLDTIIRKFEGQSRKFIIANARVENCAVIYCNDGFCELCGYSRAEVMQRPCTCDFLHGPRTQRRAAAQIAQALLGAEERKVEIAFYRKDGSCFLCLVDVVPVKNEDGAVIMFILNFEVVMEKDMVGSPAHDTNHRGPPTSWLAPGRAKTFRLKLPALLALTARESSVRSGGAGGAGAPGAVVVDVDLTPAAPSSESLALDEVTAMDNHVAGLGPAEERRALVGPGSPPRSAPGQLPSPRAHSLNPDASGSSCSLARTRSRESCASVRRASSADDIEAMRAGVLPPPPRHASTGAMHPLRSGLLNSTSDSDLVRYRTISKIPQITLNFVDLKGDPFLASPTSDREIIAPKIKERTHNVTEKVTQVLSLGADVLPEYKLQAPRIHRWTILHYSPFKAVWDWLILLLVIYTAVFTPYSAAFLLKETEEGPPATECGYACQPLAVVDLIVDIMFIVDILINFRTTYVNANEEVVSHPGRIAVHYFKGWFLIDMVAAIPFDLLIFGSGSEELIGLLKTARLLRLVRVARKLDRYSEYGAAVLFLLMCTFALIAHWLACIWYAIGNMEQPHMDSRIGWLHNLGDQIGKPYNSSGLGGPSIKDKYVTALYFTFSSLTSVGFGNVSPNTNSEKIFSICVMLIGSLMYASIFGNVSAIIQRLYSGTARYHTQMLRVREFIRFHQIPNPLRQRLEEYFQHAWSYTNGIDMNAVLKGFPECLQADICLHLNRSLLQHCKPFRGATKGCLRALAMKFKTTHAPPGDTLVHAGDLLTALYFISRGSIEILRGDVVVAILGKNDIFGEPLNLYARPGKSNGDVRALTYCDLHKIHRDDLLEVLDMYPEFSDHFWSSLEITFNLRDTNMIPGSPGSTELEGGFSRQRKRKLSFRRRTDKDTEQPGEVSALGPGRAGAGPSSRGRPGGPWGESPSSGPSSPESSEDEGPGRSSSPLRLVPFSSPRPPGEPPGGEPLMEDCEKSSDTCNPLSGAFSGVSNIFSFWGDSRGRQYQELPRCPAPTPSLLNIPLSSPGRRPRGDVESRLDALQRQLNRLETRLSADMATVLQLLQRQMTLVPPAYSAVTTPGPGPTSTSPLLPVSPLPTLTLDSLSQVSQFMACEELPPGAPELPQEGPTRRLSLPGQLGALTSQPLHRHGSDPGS
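U2OS cells were transduced with wild-type KCNH2 virus (2.03 x 10^8 / mL) for 4 h at room temperature, then cultured overnight at 37 C. Thallium flux was read with FluxOr dye. Rate constants were normalized to DMSO controls.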
TRPV1 agonist: human TRPV1 agonism; activation, % at 8.33 µM; TRPV1-expressing cells, Fluo-8 calcium influx, agonist mode; 320,000 compounds, 0.19% hits; in the data active means activation above about 80%; inconclusive means between about 30% and that limit; further: 0% is about no effect
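Fluo-8 calcium influx in TRPV1-expressing cells, kinetic read (ex 480/em 520 nm). Compound added and read 3 min for agonist activity, followed by capsaicin at EC20 final and 2 min further read for enhancement.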
KCNH2 3.1 block: KCNH2 3.1 (human) potassium channel inhibition; U2OS KCNH2 3.1, thallium flux FluxOr; active compounds read low; activity change, % (tested at about 1.8 µM); 340,000 compounds, 0.95% hits; AID 720553;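 active means maximum activity change below -70%; inconclusive means maximum activity change from -70% to -50%; inactive means maximum activity change above -50%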;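 further: thallium influx rate constant from kinetic fluorescence after stimulation buffer; on the % scale 0 is the no-effect control and ±100 the full control effect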
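Virally transduced U2OS (3.1 isoform, 4 h infection in dark at RT) → overnight 37 C → FluxOr + Red40 in HBSS/HEPES, 45 min → stimulation buffer, 2 min kinetic read → rate constant vs DMSO controls.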
TRPV1 potentiator: potentiators of human vanilloid receptor 1 (TRPV1) | Q8NER1 | potentiation, % at 8.33 µM | AID 540277 | TRPV1-expressing cells, Fluo-8 calcium influx, capsaicin EC20 potentiation | 320,000 compounds, 0.02% hits; in the data active means potentiation above about 80%; inconclusive means between about 30% and that limit; further: 0% is about no effect
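TRPV1-expressing cells were cultured overnight at 35.5C and loaded with Fluo-8 calcium dye for 40 to 90 min at room temperature. After a 10 s baseline, compound was added and calcium influx was read kinetically for 3 min (ex 480/em 520 nm).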
The depositor's hits bear a star; ! = a repeat was not active.

Screening C=CCc1cc(OC)ccc1OCC(O)CN1CCN(c2ccc(OC)cc2)CC1 (stereo not drawn) returned KCNH2 WT inh 59.6, TRPV1 agonist 2.0, KCNH2 3.1 block -81.6*! and TRPV1 potentiator 5.8.
N#CC1=C(N)NC(SCC(=O)Nc2ccc(Br)cc2)=C(C#N)C12CCCCC2 was read as KCNH2 WT inh -145.8*, TRPV1 agonist 6.2, KCNH2 3.1 block -32.7 and TRPV1 potentiator 6.2.
Screening COc1ccc(Br)cc1C(=O)Nc1ccccc1N1CCN(C(=O)c2ccccc2)CC1 returned KCNH2 WT inh -84.5*, TRPV1 agonist 1.4, KCNH2 3.1 block 16.5 and TRPV1 potentiator 14.2.
O=[N+]([O-])c1ccc(COc2ccccc2CN2CCCCC2)cc1 was read as KCNH2 WT inh 1.8 and KCNH2 3.1 block -3.4.
Screening Cc1cc(F)ccc1S(=O)(=O)N(CC(=O)N1CCOCC1)CC(=O)N1CCOCC1 returned KCNH2 WT inh -0.9 and KCNH2 3.1 block -14.9.
`COCC(=O)N(C)C[C@H]1N[C@@](C)(C(=O)OC)[C@H]2C(=O)N(C)C(=O)[C@@H]12` gave KCNH2 WT inh 3.3 and KCNH2 3.1 block -26.4.
Screening CCN(CC1CCCN(CCc2cccc(F)c2)C1)C(=O)c1ccc(CSC)o1 (stereo not drawn) returned KCNH2 WT inh -49.3, TRPV1 agonist 6.3, KCNH2 3.1 block -83.5* and TRPV1 potentiator 1.9.
`Cc1ccc(Nc2n[nH]c(=S)s2)cc1` gave KCNH2 WT inh 3.5 and KCNH2 3.1 block -5.0.
`CCN1C(=O)C(CC(=O)Nc2ccc(OC)cc2)N(CCCN2CCN(c3ccc(F)cc3)CC2)C1=S` (stereo not drawn) gave KCNH2 WT inh -75.5*, TRPV1 agonist 7.0, KCNH2 3.1 block -82.9* and TRPV1 potentiator -3.6.
Screening C[C@@H]1CN([C@@H](C)CO)C(=O)CCCn2nncc2CO[C@H]1CN(C)C(=O)Nc1cccc2ccccc12 returned KCNH2 WT inh 15.3 and KCNH2 3.1 block 3.3.
For COc1ccc(NC(=O)CN2CCN(CC(=O)Nc3ccc(OC)cc3)CC2)cc1 the results were KCNH2 WT inh -91.9*, TRPV1 agonist 0.7, KCNH2 3.1 block -107.8* and TRPV1 potentiator 23.9.
`Cc1csc2c(N3CCC(C(=O)O)CC3)ncnc12` gave KCNH2 WT inh 0.5, TRPV1 agonist 4.8, KCNH2 3.1 block -20.3 and TRPV1 potentiator -5.6.
`CCCNC(=O)c1ccc(N2CCC3(CC2)CC(c2cccc(Br)c2)=NO3)c(NC(=O)c2cccc(OC)c2)c1` gave KCNH2 WT inh -40.1, TRPV1 agonist -2.0, KCNH2 3.1 block -71.8* and TRPV1 potentiator -17.7.
Screening Cc1nnc(NC(=O)CSCc2cc(=O)c3ccccc3[nH]2)s1 returned TRPV1 agonist 2.5 and TRPV1 potentiator -3.5.
Screening C#CC[N+]1(CC#Cc2ccccc2)CCCC1 returned KCNH2 WT inh -2.2, TRPV1 agonist -3.0, KCNH2 3.1 block -8.1 and TRPV1 potentiator -6.5.
Screening CC(C)=CCC/C(C)=C/CNC(=O)CC1C[C@H](C(=O)N(C(C)C)C(C)C)[C@@]2(C)c3[nH]c4ccccc4c3CCN2C1=O (stereo partly drawn) returned KCNH2 WT inh 3.0 and KCNH2 3.1 block 2.2.
Screening CCCN1C(=O)/C(=C/C=C2\N(CC)c3ccccc3C2(C)C)SC1=S returned KCNH2 WT inh -90.8*, TRPV1 agonist 15.1, KCNH2 3.1 block -5.1 and TRPV1 potentiator -1.6.
COc1ccc(NC(=O)CN2CCN(CC(=O)Nc3ccc4c(c3)OCO4)CC2)cc1 was read as KCNH2 WT inh -78.8*, TRPV1 agonist 1.4 and TRPV1 potentiator 3.1.
CCN(CC)CCC=C(c1cccs1)c1cccs1 was read as KCNH2 WT inh 8.6 and KCNH2 3.1 block inconclusive.
CN(C)c1ccc(/C=C(\C#N)C(=O)c2ccccc2)cc1 was read as KCNH2 WT inh -8.3, TRPV1 agonist 83.7*, KCNH2 3.1 block -22.4 and TRPV1 potentiator 22.2.
For COc1ccc2sc(SCCCS(=O)(=O)O)[n+](CCCS(=O)(=O)[O-])c2c1 the results were KCNH2 WT inh -156.2*, TRPV1 agonist -0.5, KCNH2 3.1 block -203.4* and TRPV1 potentiator -16.1.
`CCOC(=O)c1csc(NC(=O)CSc2nnnn2-c2ccc3c(c2)OCCO3)n1` gave KCNH2 WT inh -117.9*, TRPV1 agonist -2.5, KCNH2 3.1 block -15.6 and TRPV1 potentiator 15.5.
For N#Cc1ccc(CN2CCN(C(=O)c3ccc(S(=O)(=O)N4CCCCCC4)cc3)CC2)cc1 the results were KCNH2 WT inh 3.6, TRPV1 agonist 3.4, KCNH2 3.1 block -32.5 and TRPV1 potentiator 9.1.
`Cc1ncc(COCc2ccccc2)c(CO)c1OCc1ccccc1` gave KCNH2 WT inh 19.4 and KCNH2 3.1 block 5.3.
For CCCCNC(=O)CSc1nnc(C)c2c(C)n(-c3ccccc3)nc12 the results were TRPV1 agonist 0.9 and TRPV1 potentiator -15.8.
